± gives the standard deviation.
Legend:
Test in all cases: peptide microarray binding signal (635 nm), min-max normalized on array (fraction of array maximum); higher = stronger binding
Settings in all cases: peptide region: H3 5-17
[1] = target: T1, HaloTag-ATRX ADD domain (163-292)
T1 chain: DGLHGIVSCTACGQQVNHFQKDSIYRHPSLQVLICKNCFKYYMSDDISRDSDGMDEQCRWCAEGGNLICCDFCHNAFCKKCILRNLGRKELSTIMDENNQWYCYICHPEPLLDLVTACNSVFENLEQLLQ
Procedure, shortened: (§1)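 Arrays carried histone 13-mer peptide–cellulose conjugates printed in triplicate on nitrocellulose alongside a Cy3 tracer. After overnight blocking at 4°C, they were incubated for 1 h at 4°C with biotin-labelled HaloTag reader fusions (10 nM to 1 μM) plus streptavidin-Alexa Fluor 647, or with rabbit histone antibodies (1:10,000 to 1:2,000) plus anti-rabbit Alexa 647. Scanning on an Axon GenePix 4000B used 635 nm for signal and 532 nm for misprints. The binding signal reported is each triplicate's mean spot intensity after per-library min-max scaling.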

[2] = target: HaloTag-ING2 PHD (mouse Ing2 200-280)
Procedure, shortened: as §1

[3] = target: anti-H3K4me3 antibody ab8580
Procedure, shortened: as §1

[4] = target: anti-H3K9me3 antibody ab8898
Procedure, shortened: as §1

[5] = peptide modifications: H3K9me3 H3K14ac, binder concentration: 1:2,000 dilution
[6] = peptide modifications: H3K9me3 H3K14ac, binder concentration: 1:10,000 dilution
[7] = peptide modifications: H3K9me2 H3K14ac, binder concentration: 1:2,000 dilution
[8] = peptide modifications: H3K9me2 H3K14ac, binder concentration: 1:10,000 dilution
[9] = peptide modifications: H3K9me1 H3T11ph, binder concentration: 1:2,000 dilution
[10] = peptide modifications: H3K9me1 H3T11ph, binder concentration: 1:10,000 dilution
[11] = peptide modifications: H3K9me2, binder concentration: 1:2,000 dilution
[12] = peptide modifications: H3K9me2, binder concentration: 1:10,000 dilution
[13] = peptide modifications: H3K9me2 H3K14me2, binder concentration: 1:2,000 dilution
[14] = peptide modifications: H3K9me2 H3K14me2, binder concentration: 1:10,000 dilution
[15] = peptide modifications: H3K9me2 H3K14me3, binder concentration: 1:2,000 dilution
[16] = peptide modifications: H3K9me2 H3K14me3, binder concentration: 1:10,000 dilution
[17] = peptide modifications: H3K9me2 H3K14me1, binder concentration: 1:2,000 dilution
[18] = peptide modifications: H3K9me2 H3K14me1, binder concentration: 1:10,000 dilution
[19] = peptide modifications: H3K9me3, binder concentration: 1:2,000 dilution
[20] = peptide modifications: H3K9me3, binder concentration: 1:10,000 dilution
[21] = peptide modifications: H3K9me2 H3T11ph, binder concentration: 1:2,000 dilution
[22] = peptide modifications: H3K9me2 H3T11ph, binder concentration: 1:10,000 dilution
[23] = peptide modifications: H3K9me2 H3S10ph, binder concentration: 1:2,000 dilution
[24] = peptide modifications: H3K9me2 H3S10ph, binder concentration: 1:10,000 dilution

Binder: QTARKSTGGKAPR [H3 5-17 Q T A R Kme3 S T G G Kac A P R]
- peptide microarray binding signal ([1]; peptide modifications: H3K9me3 H3K14ac, binder concentration: 50 nM): 0.005862 ± 5.4e-05
- peptide microarray binding signal ([1]; peptide modifications: H3K9me3 H3K14ac, binder concentration: 500 nM): 0.0246 ± 0.0026
- peptide microarray binding signal ([2]; peptide modifications: H3K9me3 H3K14ac, binder concentration: 10 nM): 0.0279 ± 0.0021
- peptide microarray binding signal ([2]; peptide modifications: H3K9me3 H3K14ac, binder concentration: 100 nM): 0.0183 ± 0.013
- peptide microarray binding signal [3, 5]: 0.0646 ± 0.051
- peptide microarray binding signal [3, 6]: 0.089 ± 0.042
- peptide microarray binding signal [4, 5]: 0.781 ± 0.051
- peptide microarray binding signal [4, 6]: 0.939 ± 0.11

Binder: QTARKSTGGKAPR [H3 5-17 Q T A R Kme2 S T G G Kac A P R]
- peptide microarray binding signal ([1]; peptide modifications: H3K9me2 H3K14ac, binder concentration: 50 nM): 0.002382 ± 1.1e-05
- peptide microarray binding signal ([1]; peptide modifications: H3K9me2 H3K14ac, binder concentration: 500 nM): 0.0103 ± 0.00014
- peptide microarray binding signal ([2]; peptide modifications: H3K9me2 H3K14ac, binder concentration: 10 nM): 0.0115 ± 0.001
- peptide microarray binding signal ([2]; peptide modifications: H3K9me2 H3K14ac, binder concentration: 100 nM): 0.00886 ± 0.0033
- peptide microarray binding signal [3, 7]: 0.00225 ± 0.00054
- peptide microarray binding signal [3, 8]: 0.00228 ± 0.00034
- peptide microarray binding signal [4, 7]: 0.0906 ± 0.0013
- peptide microarray binding signal [4, 8]: 0.0371 ± 0.015

Binder: QTARKSTGGKAPR [H3 5-17 Q T A R Kme S Tph G G K A P R]
- peptide microarray binding signal ([1]; peptide modifications: H3K9me1 H3T11ph, binder concentration: 50 nM): 0.00179 ± 4.4e-05
- peptide microarray binding signal ([1]; peptide modifications: H3K9me1 H3T11ph, binder concentration: 500 nM): 0.003 ± 0.00011
- peptide microarray binding signal ([2]; peptide modifications: H3K9me1 H3T11ph, binder concentration: 10 nM): 0.002208 ± 2.2e-05
- peptide microarray binding signal ([2]; peptide modifications: H3K9me1 H3T11ph, binder concentration: 100 nM): 0.00524 ± 0.00071
- peptide microarray binding signal [3, 9]: 0.000396 ± 4.2e-05
- peptide microarray binding signal [3, 10]: 0.000285 ± 3.1e-06
- peptide microarray binding signal [4, 9]: 0.00856 ± 0.0022
- peptide microarray binding signal [4, 10]: 0.00208 ± 5.1e-05

Binder: QTARKSTGGKAPR [H3 5-17 Q T A R Kme2 S T G G K A P R]
- peptide microarray binding signal ([1]; peptide modifications: H3K9me2, binder concentration: 50 nM): 0.0133 ± 0.0071
- peptide microarray binding signal ([1]; peptide modifications: H3K9me2, binder concentration: 500 nM): 0.0011 ± 2.1e-05
- peptide microarray binding signal ([2]; peptide modifications: H3K9me2, binder concentration: 10 nM): 0.00334 ± 9.6e-05
- peptide microarray binding signal ([2]; peptide modifications: H3K9me2, binder concentration: 100 nM): 0.00248 ± 8.6e-05
- peptide microarray binding signal [3, 11]: 0.00583 ± 0.0036
- peptide microarray binding signal [3, 12]: 0.0112 ± 0.0032
- peptide microarray binding signal [4, 11]: 0.00489 ± 0.0019
- peptide microarray binding signal [4, 12]: 0.003 ± 0.00036

Binder: QTARKSTGGKAPR [H3 5-17 Q T A R Kme2 S T G G Kme2 A P R]
- peptide microarray binding signal ([1]; peptide modifications: H3K9me2 H3K14me2, binder concentration: 50 nM): 0.00555 ± 0.0003
- peptide microarray binding signal ([1]; peptide modifications: H3K9me2 H3K14me2, binder concentration: 500 nM): 0.011 ± 0.00059
- peptide microarray binding signal ([2]; peptide modifications: H3K9me2 H3K14me2, binder concentration: 10 nM): 0.00937 ± 0.00041
- peptide microarray binding signal ([2]; peptide modifications: H3K9me2 H3K14me2, binder concentration: 100 nM): 0.00999 ± 0.0011
- peptide microarray binding signal [3, 13]: 0.00672 ± 0.00077
- peptide microarray binding signal [3, 14]: 0.00496 ± 0.00056
- peptide microarray binding signal [4, 13]: 0.175 ± 0.021
- peptide microarray binding signal [4, 14]: 0.0735 ± 0.0023

Binder: QTARKSTGGKAPR [H3 5-17 Q T A R Kme2 S T G G Kme3 A P R]
- peptide microarray binding signal ([1]; peptide modifications: H3K9me2 H3K14me3, binder concentration: 50 nM): 0.00301 ± 0.00046
- peptide microarray binding signal ([1]; peptide modifications: H3K9me2 H3K14me3, binder concentration: 500 nM): 0.002 ± 0.00021
- peptide microarray binding signal ([2]; peptide modifications: H3K9me2 H3K14me3, binder concentration: 10 nM): 0.00143 ± 1.7e-05
- peptide microarray binding signal ([2]; peptide modifications: H3K9me2 H3K14me3, binder concentration: 100 nM): 0.00106 ± 3e-05
- peptide microarray binding signal [3, 15]: 0.00126 ± 0.00029
- peptide microarray binding signal [3, 16]: 0.00405 ± 0.0015
- peptide microarray binding signal [4, 15]: 0.00464 ± 0.0015
- peptide microarray binding signal [4, 16]: 0.00646 ± 0.0028

Binder: QTARKSTGGKAPR [H3 5-17 Q T A R Kme2 S T G G Kme A P R]
- peptide microarray binding signal ([1]; peptide modifications: H3K9me2 H3K14me1, binder concentration: 50 nM): 0.00589 ± 7.1e-05
- peptide microarray binding signal ([1]; peptide modifications: H3K9me2 H3K14me1, binder concentration: 500 nM): 0.015 ± 0.0013
- peptide microarray binding signal ([2]; peptide modifications: H3K9me2 H3K14me1, binder concentration: 10 nM): 0.00812 ± 0.00048
- peptide microarray binding signal ([2]; peptide modifications: H3K9me2 H3K14me1, binder concentration: 100 nM): 0.0359 ± 0.0037
- peptide microarray binding signal [3, 17]: 0.00455 ± 0.00086
- peptide microarray binding signal [3, 18]: 0.00365 ± 0.00015
- peptide microarray binding signal [4, 17]: 0.217 ± 0.078
- peptide microarray binding signal [4, 18]: 0.0891 ± 0.021

Binder: QTARKSTGGKAPR [H3 5-17 Q T A R Kme3 S T G G K A P R]
- peptide microarray binding signal ([1]; peptide modifications: H3K9me3, binder concentration: 50 nM): 0.00411 ± 0.00036
- peptide microarray binding signal ([1]; peptide modifications: H3K9me3, binder concentration: 500 nM): 0.00362 ± 0.00095
- peptide microarray binding signal ([2]; peptide modifications: H3K9me3, binder concentration: 10 nM): 0.00448 ± 6.1e-05
- peptide microarray binding signal ([2]; peptide modifications: H3K9me3, binder concentration: 100 nM): 0.002126 ± 2.1e-05
- peptide microarray binding signal [3, 19]: 0.00266 ± 0.00033
- peptide microarray binding signal [3, 20]: 0.00519 ± 0.00032
- peptide microarray binding signal [4, 19]: 0.00814 ± 0.0004
- peptide microarray binding signal [4, 20]: 0.0129 ± 0.0011

Binder: QTARKSTGGKAPR [H3 5-17 Q T A R Kme2 S Tph G G K A P R]
- peptide microarray binding signal ([1]; peptide modifications: H3K9me2 H3T11ph, binder concentration: 50 nM): 0.00201 ± 3.7e-05
- peptide microarray binding signal ([1]; peptide modifications: H3K9me2 H3T11ph, binder concentration: 500 nM): 0.00319 ± 6.5e-05
- peptide microarray binding signal ([2]; peptide modifications: H3K9me2 H3T11ph, binder concentration: 10 nM): 0.0031 ± 7.8e-05
- peptide microarray binding signal ([2]; peptide modifications: H3K9me2 H3T11ph, binder concentration: 100 nM): 0.0022 ± 3.7e-05
- peptide microarray binding signal [3, 21]: 0.000396 ± 7e-06
- peptide microarray binding signal [3, 22]: 0.000799 ± 8.3e-06
- peptide microarray binding signal [4, 21]: 0.0382 ± 0.01
- peptide microarray binding signal [4, 22]: 0.0291 ± 0.0025

Binder: QTARKSTGGKAPR [H3 5-17 Q T A R Kme2 Sph T G G K A P R]
- peptide microarray binding signal ([1]; peptide modifications: H3K9me2 H3S10ph, binder concentration: 50 nM): 0.00806 ± 0.00056
- peptide microarray binding signal ([1]; peptide modifications: H3K9me2 H3S10ph, binder concentration: 500 nM): 0.0147 ± 0.00082
- peptide microarray binding signal ([2]; peptide modifications: H3K9me2 H3S10ph, binder concentration: 10 nM): 0.03 ± 0.0049
- peptide microarray binding signal ([2]; peptide modifications: H3K9me2 H3S10ph, binder concentration: 100 nM): 0.0527 ± 0.017
- peptide microarray binding signal [3, 23]: 0.0068 ± 0.00063
- peptide microarray binding signal [3, 24]: 0.00639 ± 0.00076
- peptide microarray binding signal [4, 23]: 0.193 ± 0.067
- peptide microarray binding signal [4, 24]: 0.0868 ± 0.021

From the supplement of paper PMC4022240
